Results on 47 molecules are retold here after PubChem BioAssay AID504332 (National Center for Advancing Translational Sciences (NCATS), 2011).

SMILES strings stand for the structures. About 31,000 (8.9%) of roughly 350,000 compounds were called active. Another 15% or so got no clear call; they are omitted. Calls follow the shape of the dose curve; as a rule, active = well fitted inhibition curve with a large enough effect; inconclusive = small, poorly fitted or top-dose-only effect; inactive = no such curve, though single readings can be large or run the other way. Shown is part of a subset that was picked to be rich in actives.
% is scaled to controls: 0 for no effect and ±100 for the full control effect; potency is read from the fitted curve at half-maximal effect.

Chain of Histone-lysine N-methyltransferase EHMT2 (Homo sapiens) (Q96KQ7 913-1193 limits assumed): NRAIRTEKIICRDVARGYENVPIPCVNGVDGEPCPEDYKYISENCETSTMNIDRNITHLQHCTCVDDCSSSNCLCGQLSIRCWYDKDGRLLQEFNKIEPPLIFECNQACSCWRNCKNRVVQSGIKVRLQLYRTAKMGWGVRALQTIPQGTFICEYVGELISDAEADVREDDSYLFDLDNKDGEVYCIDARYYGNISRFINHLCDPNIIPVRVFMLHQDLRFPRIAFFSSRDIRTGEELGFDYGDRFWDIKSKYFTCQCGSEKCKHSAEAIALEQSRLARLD

The target in this assay is Histone-lysine N-methyltransferase EHMT2 (Homo sapiens) (UniProt Q96KQ7). Description: qHTS Assay for Inhibitors of Histone Lysine Methyltransferase G9a. Also: nearly all actives have a fitted effect of over 75% in size. The conditions noted are these: G9a H3K9 monomethylation, AlphaScreen, 2 h; series mostly up to 59 µM; activity, negative = inhibition: at the top concentration. The method in brief:
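AlphaScreen read-out: biotin-H3K9 peptide (500 nM) methylation by 20 nM enzyme with 20 uM SAM, 2 h at room temperature after 15 min compound preincubation; anti-monomethyl H3K9 antibody plus donor/acceptor beads, 10 min dark.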
Turning to `CC1(c2ccc(Cl)cc2Cl)NC(=O)N(CC(=O)Nc2cccnc2Cl)C1=O` (configuration not stated), the activity, negative = inhibition was -2.03% [at 102 µM] (inactive).
As for `CCOC(=O)c1cc(C(C)C)sc1NC(=O)COC(=O)c1nccnc1N`, the “activity, negative = inhibition” value was -18.5% [at 0.501 µM] (inactive).
For `CC(C(=O)Nc1ccc(S(=O)(=O)N2CCCC2)cc1)N(C)Cc1ccc(F)cc1` (configuration not stated), the activity, negative = inhibition is 2.24% [at 2.33 µM] (inactive).
`COc1ccc(S(=O)(=O)Nc2ccccc2C(=O)N2CCCC2)cc1C`: the activity, negative = inhibition is 8.92% [at 102 µM] (inactive).
For the molecule `COc1ccc(C2/C(=C(/O)c3ccccc3)C(=O)C(=O)N2C)c(OC)c1` (configuration not stated), the “activity, negative = inhibition” value was -3.6% [at 0.501 µM] (inactive).
On to `COc1cc(C(=O)NNC(=O)CN2C(=O)NC3(CCCC3)C2=O)cc(OC)c1OC`, for which the “activity, negative = inhibition” value is -2.65% (inactive).
As for `Cc1cc(C)c(C(=O)CSc2nc(C)cc(=O)[nH]2)c(C)c1`, the Potency was 31.6 µM (active).
In the case of `CC1CC2C3CCC4=CC(=O)C=C[C@]4(C)[C@@]3(F)[C@@H](O)C[C@]2(C)[C@@]1(O)C(=O)CO` (some centres not stated), the “activity, negative = inhibition” value was 23.6% (inactive).
For `O=C(Cc1ccc(S(=O)(=O)N2CCOCC2)s1)NCCOc1ccccc1F`, the activity, negative = inhibition was -25.9% [at 12.7 µM] (inactive).
Consider `Cc1cc(O)c(C(=O)/C=C/c2c(F)c(F)c(F)c(F)c2F)c(=O)o1`, for which the “activity, negative = inhibition” value was -25.4% [at 2.33 µM] (inactive).
`Cc1ccccc1NC(=O)Cn1c(=O)n(CCc2ccccc2)c(=O)c2ccccc21`: the “activity, negative = inhibition” value was 3.53% (inactive).
As to `Cc1cc(C)c2sc(NC(=O)c3ccc(S(=O)(=O)N4CCCC4)cc3)nc2c1`, the “activity, negative = inhibition” value was 7.98% (inactive).
For `Cc1cccc(N=C2SC(C)CN2C(=O)CN2C(=O)NC3(CCCC3)C2=O)c1` (configuration not stated), the “activity, negative = inhibition” value was -1.2% [at 0.501 µM] (inactive).
`O=C(Nc1ccc2nc(SCCOc3ccccc3)sc2c1)c1ccco1`: the “activity, negative = inhibition” value is 32.6% (inactive).
As for `Cc1ccc(N2CC(C(=O)N3CCC4(CC3)CC(=O)c3ccccc3O4)CC2=O)cc1C` (configuration not stated), the “activity, negative = inhibition” value was 6.18% [at 0.501 µM] (inactive).
Same read-out and setting: under `COc1ccc(S(=O)(=O)N2CCOCC2)cc1NC(=O)CC1CC2CCC1C2` (configuration not stated) stands 1.4% [at 2.33 µM] (inactive).
Turning to `CCOc1cc(/C=C2/C(=N)N3OC(C)=CC3=NC2=O)ccc1OC`, the activity, negative = inhibition is -30.7% [at 102 µM] (inactive).
As for `Cc1cccc(NC(=O)Nc2ccc(OCc3ccccc3)cc2)n1`, the “activity, negative = inhibition” value was 8.02% [at 2.33 µM] (inactive).
`Cc1cccc(-c2nnc(SCC(=O)N3CCCc4ccccc43)o2)c1`: the “activity, negative = inhibition” value was 15.9% (inactive).
Same read-out and setting: under `O=C(Nc1ccccc1Br)c1cc(CN2CCCC2)on1` stands -5.99% (inactive); under `Cc1ccc(NC(=O)COC(=O)CN2CCCCCC2=O)c(C)c1`, -2.73% (inactive).
In the case of `O=C(Cc1ccccc1)NNC(=O)C1CCN(c2ncccn2)CC1`, the “activity, negative = inhibition” value is 2.95% [at 102 µM] (inactive).
As for `Nc1cc(N)nc(SCC(=O)Nc2cccc(S(=O)(=O)N3CCCCC3)c2)n1`, the “activity, negative = inhibition” value was -10.4% (inactive).
Turning to `Cc1c(Cl)cccc1NC(=O)C(=O)NCCc1csc2nc(-c3ccccc3F)nn12`, the “activity, negative = inhibition” value is 1.79% (inactive).
Consider `Cc1ccc2nc(NC(=O)C3CCN(S(=O)(=O)c4ccc5c(c4)oc(=O)n5C)CC3)sc2c1`, for which the “activity, negative = inhibition” value is -16.1% [at 102 µM] (inactive).
On to `COc1ccc(/C=N/NC(=O)c2ccc(Cl)cc2)cc1COC(C)=O`, for which the “activity, negative = inhibition” value is -4.32% (inactive).
On to `CN(C)CCN(C(=O)C1CCCCC1)c1nc2cc3c(cc2s1)OCO3`, for which the Potency is 70.8 µM (active).
As for `CCOC(=O)c1ccc(N2C(=O)c3n[nH]c(C)c3C2c2ccc(O)c(OC)c2)cc1` (configuration not stated), the “activity, negative = inhibition” value is -17.4% (inactive).
Still for that read-out and setting: with `CCOC(=O)CSC1=Nc2ccccc2C2=NC(CCC(=O)NCc3ccc(F)cc3)C(=O)N12` (configuration not stated) the figure was 3.43% (inactive).
Take `O=C(NCCc1ccc(Cl)cc1)c1ccc2c(c1)N(Cc1ccc(F)cc1)C(=O)CS2`: the “activity, negative = inhibition” value is 4.55% (inactive).
For the molecule `CC(=O)Nc1ccc(NC(=O)CSc2nnnn2-c2ccccc2F)cc1`, the “activity, negative = inhibition” value was 12.9% [at 102 µM] (inactive).
As for `O=C(COC(=O)c1ncc(Cl)c(Cl)c1Cl)NCc1ccccc1`, the “activity, negative = inhibition” value was -8.95% (inactive).
As to `CC(CN1CCCCC1)c1ccccc1` (configuration not stated), the Potency is 11.2 µM (active).
In the case of `CN(C(=O)COC(=O)c1cc(-c2ccco2)nc2ccccc12)C1CCS(=O)(=O)C1` (configuration not stated), the Potency was 2.51 µM (active).
`Cc1cc(-c2n[nH]c(=S)n2/N=C/C(Br)=C/c2ccccc2)n[nH]1`: the Potency was 6.31 µM (active).
With `CCc1ccccc1NC(=O)CN(C)C(=O)c1cc(C2CC2)nn1-c1ccccc1`, the activity, negative = inhibition was 14.2% [at 12.7 µM] (inactive).
As to `O=C(NC1CCCC1)C(=O)c1c[nH]c2ccccc12`, the activity, negative = inhibition was 47.4% [at 102 µM] (inactive).
With `O=C1OC(/C=C/c2ccccc2)=NC/1=C/c1ccco1`, the “activity, negative = inhibition” value is -5.86% (inactive).
In the case of `CCC(=O)c1ccc(OCC(O)CN2CC(C)OC(C)C2)cc1` (configuration not stated), the Potency is 14.1 µM (active).
On to `Cc1sc2ncn(CC(=O)N3CCN(c4ccc(F)cc4)CC3)c(=O)c2c1S(=O)(=O)N1CCN(c2ncccn2)CC1`, for which the “activity, negative = inhibition” value is -32.7% (inactive).
Consider `COc1ccc(CCN(Cc2cc3cccc(C)c3[nH]c2=O)C(=O)N2CCCC2)cc1OC`, for which the “activity, negative = inhibition” value is -36.8% [at 12.7 µM] (inactive).
Regarding `Cc1cc(C)nc(NC(=O)C(C)N2C(=O)c3ccccc3C2=O)n1` (configuration not stated), the “activity, negative = inhibition” value is -3.61% [at 102 µM] (inactive).
Same read-out and setting: under `CCOc1ccc(C(C)NC(=O)CN2C(=O)NC3(CCCCC3)C2=O)cc1OCC` (configuration not stated) stands -0.826% (inactive).
Regarding `Cc1oc2ncnc(N3CCCCC3)c2c1C(=O)N1CCN(c2cccc(Cl)c2)CC1`, the “activity, negative = inhibition” value was -29.8% (inactive).
Consider `CCCCNc1ccc(-c2nc(-c3ccncc3)no2)cc1[N+](=O)[O-]`, for which the “activity, negative = inhibition” value is -26.7% (inactive).
For `CCC(CC)c1nn2cc(-c3ccccc3)nc2s1`, the “activity, negative = inhibition” value is 30.5% (inactive).
As to `C=CCOc1ccc(/C=C2/C(=O)ON=C2C)cc1OCC`, the Potency was 44.7 µM (active).
